Columns and labels:
Test in all cases: DAPPL (digital affinity profiling via proximity ligation, sequencing); 10 mM Tris-HCl pH 7.5, 50 mM NaCl, 1 mM DTT, 4% glycerol, room temperature, 30 min; GST-TFs on glutathione beads, 16-mer random dsDNA library, 0.1% formaldehyde crosslink after washing; high values mean tight binding
Details in all cases: protein: recombinant; tags: N-terminal GST; dsDNA, one strand shown
FLI1 = target: T1, FLI1 (Homo sapiens, UniProt Q01543 1-452)
T1 sequence: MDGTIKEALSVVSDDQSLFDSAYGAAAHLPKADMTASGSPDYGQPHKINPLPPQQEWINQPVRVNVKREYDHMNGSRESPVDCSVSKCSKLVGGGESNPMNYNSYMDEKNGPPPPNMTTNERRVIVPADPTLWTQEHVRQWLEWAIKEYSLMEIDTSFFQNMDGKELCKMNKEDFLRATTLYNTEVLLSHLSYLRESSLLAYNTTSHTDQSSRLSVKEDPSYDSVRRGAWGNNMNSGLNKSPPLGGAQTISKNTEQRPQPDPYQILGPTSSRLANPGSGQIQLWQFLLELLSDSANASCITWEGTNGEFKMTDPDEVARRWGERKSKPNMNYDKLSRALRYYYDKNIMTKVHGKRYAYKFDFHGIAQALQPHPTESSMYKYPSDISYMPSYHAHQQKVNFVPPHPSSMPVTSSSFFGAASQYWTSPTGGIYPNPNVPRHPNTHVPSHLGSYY
Outline: (§1)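 Pools were built from human transcription factors expressed in yeast as GST fusions, captured on glutathione beads and DNA-barcoded, along with a tag-only sample. Incubation with 200 nmole of a 16-mer random double-stranded DNA library lasted 30 min at room temperature in Tris/NaCl/DTT/glycerol buffer, and was followed by washing, 0.1% formaldehyde crosslinking, proximity ligation, PCR amplification and Illumina NextSeq500 sequencing. Binding signal is the quotient of each hexamer's read frequency for a factor and its frequency for the tag-only sample.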

ELK1 = target: T2, ELK1 (Homo sapiens, UniProt P19419 1-428)
T2 sequence: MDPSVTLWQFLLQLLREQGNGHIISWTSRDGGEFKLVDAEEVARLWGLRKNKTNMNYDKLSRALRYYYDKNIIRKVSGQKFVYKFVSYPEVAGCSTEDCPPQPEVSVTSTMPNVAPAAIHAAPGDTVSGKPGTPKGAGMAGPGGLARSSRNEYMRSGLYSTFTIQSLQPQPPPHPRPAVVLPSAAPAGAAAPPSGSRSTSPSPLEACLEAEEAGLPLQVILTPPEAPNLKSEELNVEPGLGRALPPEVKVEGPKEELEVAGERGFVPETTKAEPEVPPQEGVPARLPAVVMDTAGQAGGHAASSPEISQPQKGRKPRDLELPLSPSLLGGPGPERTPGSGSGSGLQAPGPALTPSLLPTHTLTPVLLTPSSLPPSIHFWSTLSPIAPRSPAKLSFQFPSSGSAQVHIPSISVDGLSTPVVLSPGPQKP
Outline: as §1

GABPA = target: T3, GABPA (Homo sapiens, UniProt Q06546 1-454)
T3 sequence: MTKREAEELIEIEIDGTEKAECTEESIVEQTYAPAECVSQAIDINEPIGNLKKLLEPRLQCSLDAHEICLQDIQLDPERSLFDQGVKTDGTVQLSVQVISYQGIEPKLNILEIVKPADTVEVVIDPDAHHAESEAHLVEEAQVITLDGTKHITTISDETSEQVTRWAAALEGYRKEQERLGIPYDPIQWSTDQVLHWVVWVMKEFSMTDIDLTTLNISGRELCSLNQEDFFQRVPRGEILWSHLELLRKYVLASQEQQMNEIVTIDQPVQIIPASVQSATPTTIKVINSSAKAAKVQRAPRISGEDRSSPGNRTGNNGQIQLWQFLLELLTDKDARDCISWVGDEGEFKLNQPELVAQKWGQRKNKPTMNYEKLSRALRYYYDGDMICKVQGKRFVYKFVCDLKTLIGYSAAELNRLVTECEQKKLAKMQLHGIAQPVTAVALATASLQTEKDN
Outline: as §1

ERG = target: T4, ERG (Homo sapiens, UniProt P11308 1-479)
T4 sequence: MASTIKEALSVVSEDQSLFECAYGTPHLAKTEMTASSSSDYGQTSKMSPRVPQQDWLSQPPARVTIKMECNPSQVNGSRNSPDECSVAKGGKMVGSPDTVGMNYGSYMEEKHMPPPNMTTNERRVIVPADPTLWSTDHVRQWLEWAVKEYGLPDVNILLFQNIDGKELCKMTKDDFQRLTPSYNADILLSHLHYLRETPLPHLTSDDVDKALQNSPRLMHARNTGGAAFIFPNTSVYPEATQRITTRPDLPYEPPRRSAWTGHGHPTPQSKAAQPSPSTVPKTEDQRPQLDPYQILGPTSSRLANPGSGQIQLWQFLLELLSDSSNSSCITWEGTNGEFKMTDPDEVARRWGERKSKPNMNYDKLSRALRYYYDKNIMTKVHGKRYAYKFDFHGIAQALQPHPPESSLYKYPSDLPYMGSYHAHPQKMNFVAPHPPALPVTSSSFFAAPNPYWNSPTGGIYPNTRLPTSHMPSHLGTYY
Outline: as §1

ELF1 = ELF1 (Homo sapiens, UniProt P32519 1-619)
Outline: as §1

SPI1 = SPI1 (Homo sapiens, UniProt P17947 1-270)
Outline: as §1

SPIB = SPIB (Homo sapiens, UniProt Q01892 1-262)
Outline: as §1

ELK3 = target: T5, ELK3 (Homo sapiens, UniProt P41970 1-407)
T5 sequence: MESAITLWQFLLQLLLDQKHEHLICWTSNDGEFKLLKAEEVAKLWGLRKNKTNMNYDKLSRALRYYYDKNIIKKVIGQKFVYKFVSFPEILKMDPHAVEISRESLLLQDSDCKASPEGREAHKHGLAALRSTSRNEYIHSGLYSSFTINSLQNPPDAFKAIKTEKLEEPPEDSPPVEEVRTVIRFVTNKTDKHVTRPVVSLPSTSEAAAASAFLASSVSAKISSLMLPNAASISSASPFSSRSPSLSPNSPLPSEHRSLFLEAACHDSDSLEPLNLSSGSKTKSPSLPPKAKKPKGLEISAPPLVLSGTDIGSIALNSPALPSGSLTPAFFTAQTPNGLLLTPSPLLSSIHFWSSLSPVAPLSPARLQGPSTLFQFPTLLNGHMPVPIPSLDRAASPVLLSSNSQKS
Outline: as §1

EHF = target: T6, EHF (Homo sapiens, UniProt Q9NZC4 1-300)
T6 sequence: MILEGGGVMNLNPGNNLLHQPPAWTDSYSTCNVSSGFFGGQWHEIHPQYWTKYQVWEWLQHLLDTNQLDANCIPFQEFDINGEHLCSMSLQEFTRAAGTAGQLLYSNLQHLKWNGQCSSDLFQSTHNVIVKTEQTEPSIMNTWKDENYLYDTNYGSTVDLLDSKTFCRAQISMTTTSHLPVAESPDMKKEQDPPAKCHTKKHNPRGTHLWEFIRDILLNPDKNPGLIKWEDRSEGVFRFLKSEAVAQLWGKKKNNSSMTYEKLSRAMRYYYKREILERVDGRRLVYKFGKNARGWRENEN
Outline: as §1

Chain of ELF1 (P32519 whole entry): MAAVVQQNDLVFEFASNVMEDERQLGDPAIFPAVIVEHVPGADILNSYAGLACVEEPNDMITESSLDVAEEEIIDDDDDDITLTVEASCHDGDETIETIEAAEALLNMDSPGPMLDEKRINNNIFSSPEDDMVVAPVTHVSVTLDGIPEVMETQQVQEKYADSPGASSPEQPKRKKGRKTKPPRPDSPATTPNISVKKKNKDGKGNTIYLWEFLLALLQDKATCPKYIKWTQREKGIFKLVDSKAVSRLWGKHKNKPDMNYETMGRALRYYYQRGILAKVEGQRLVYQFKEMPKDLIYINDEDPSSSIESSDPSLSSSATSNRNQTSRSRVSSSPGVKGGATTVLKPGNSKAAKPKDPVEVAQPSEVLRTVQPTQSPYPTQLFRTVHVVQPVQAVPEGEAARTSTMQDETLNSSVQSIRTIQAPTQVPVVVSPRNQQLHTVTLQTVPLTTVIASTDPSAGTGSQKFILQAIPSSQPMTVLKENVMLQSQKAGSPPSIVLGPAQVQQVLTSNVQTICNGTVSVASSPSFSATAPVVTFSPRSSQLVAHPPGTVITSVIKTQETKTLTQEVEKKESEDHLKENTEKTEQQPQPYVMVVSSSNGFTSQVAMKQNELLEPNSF
Chain of SPIB (Q01892 whole entry): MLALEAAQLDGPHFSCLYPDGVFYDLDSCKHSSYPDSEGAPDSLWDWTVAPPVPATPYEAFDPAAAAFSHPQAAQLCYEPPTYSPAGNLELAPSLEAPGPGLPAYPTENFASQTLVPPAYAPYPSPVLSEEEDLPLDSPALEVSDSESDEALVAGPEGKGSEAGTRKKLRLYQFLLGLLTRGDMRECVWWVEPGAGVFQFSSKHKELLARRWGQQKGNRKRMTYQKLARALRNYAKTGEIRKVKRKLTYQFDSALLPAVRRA

Sequence	binding signal (FLI1)	binding signal (ELK1)	binding signal (GABPA)	binding signal (ERG)	binding signal (ELF1)	binding signal (SPI1)	binding signal (SPIB)	binding signal (ELK3)	binding signal (EHF)
AACCCA	1.05 fold enrichment (6-mer frequency, TF over GST control)	1.03 fold enrichment (6-mer frequency, TF over GST control)	1.02 fold enrichment (6-mer frequency, TF over GST control)	1.06 fold enrichment (6-mer frequency, TF over GST control)	1.06 fold enrichment (6-mer frequency, TF over GST control)	1 fold enrichment (6-mer frequency, TF over GST control)	1 fold enrichment (6-mer frequency, TF over GST control)	1.1 fold enrichment (6-mer frequency, TF over GST control)	–
ACCCAA	1.12 fold enrichment (6-mer frequency, TF over GST control)	1.15 fold enrichment (6-mer frequency, TF over GST control)	1.18 fold enrichment (6-mer frequency, TF over GST control)	1.03 fold enrichment (6-mer frequency, TF over GST control)	1.16 fold enrichment (6-mer frequency, TF over GST control)	1.12 fold enrichment (6-mer frequency, TF over GST control)	1.08 fold enrichment (6-mer frequency, TF over GST control)	1.03 fold enrichment (6-mer frequency, TF over GST control)	–
CGATCA	1.15 fold enrichment (6-mer frequency, TF over GST control)	1.13 fold enrichment (6-mer frequency, TF over GST control)	1.15 fold enrichment (6-mer frequency, TF over GST control)	1.07 fold enrichment (6-mer frequency, TF over GST control)	1.2 fold enrichment (6-mer frequency, TF over GST control)	1.02 fold enrichment (6-mer frequency, TF over GST control)	1.06 fold enrichment (6-mer frequency, TF over GST control)	1.23 fold enrichment (6-mer frequency, TF over GST control)	–
ACCGAA	1.09 fold enrichment (6-mer frequency, TF over GST control)	1.04 fold enrichment (6-mer frequency, TF over GST control)	1.05 fold enrichment (6-mer frequency, TF over GST control)	–	1.11 fold enrichment (6-mer frequency, TF over GST control)	1.06 fold enrichment (6-mer frequency, TF over GST control)	1.01 fold enrichment (6-mer frequency, TF over GST control)	1.01 fold enrichment (6-mer frequency, TF over GST control)	1 fold enrichment (6-mer frequency, TF over GST control)
GGCTTG	1.12 fold enrichment (6-mer frequency, TF over GST control)	1.04 fold enrichment (6-mer frequency, TF over GST control)	1.04 fold enrichment (6-mer frequency, TF over GST control)	1.09 fold enrichment (6-mer frequency, TF over GST control)	–	1.02 fold enrichment (6-mer frequency, TF over GST control)	1.06 fold enrichment (6-mer frequency, TF over GST control)	–	–
TTTAGG	1.05 fold enrichment (6-mer frequency, TF over GST control)	1.12 fold enrichment (6-mer frequency, TF over GST control)	1.11 fold enrichment (6-mer frequency, TF over GST control)	1.08 fold enrichment (6-mer frequency, TF over GST control)	–	1.08 fold enrichment (6-mer frequency, TF over GST control)	1.15 fold enrichment (6-mer frequency, TF over GST control)	1.07 fold enrichment (6-mer frequency, TF over GST control)	1.06 fold enrichment (6-mer frequency, TF over GST control)
AGATAA	1.09 fold enrichment (6-mer frequency, TF over GST control)	1.07 fold enrichment (6-mer frequency, TF over GST control)	1.09 fold enrichment (6-mer frequency, TF over GST control)	–	1.01 fold enrichment (6-mer frequency, TF over GST control)	1.01 fold enrichment (6-mer frequency, TF over GST control)	1.12 fold enrichment (6-mer frequency, TF over GST control)	–	1.03 fold enrichment (6-mer frequency, TF over GST control)
CCTGTG	1.06 fold enrichment (6-mer frequency, TF over GST control)	1.24 fold enrichment (6-mer frequency, TF over GST control)	1.08 fold enrichment (6-mer frequency, TF over GST control)	1.21 fold enrichment (6-mer frequency, TF over GST control)	1.11 fold enrichment (6-mer frequency, TF over GST control)	1.04 fold enrichment (6-mer frequency, TF over GST control)	1.18 fold enrichment (6-mer frequency, TF over GST control)	1.01 fold enrichment (6-mer frequency, TF over GST control)	–
GGCATT	1.08 fold enrichment (6-mer frequency, TF over GST control)	1.05 fold enrichment (6-mer frequency, TF over GST control)	1.04 fold enrichment (6-mer frequency, TF over GST control)	1.04 fold enrichment (6-mer frequency, TF over GST control)	–	1.05 fold enrichment (6-mer frequency, TF over GST control)	–	1.14 fold enrichment (6-mer frequency, TF over GST control)	1.01 fold enrichment (6-mer frequency, TF over GST control)
GAACCA	1.02 fold enrichment (6-mer frequency, TF over GST control)	1.05 fold enrichment (6-mer frequency, TF over GST control)	1.05 fold enrichment (6-mer frequency, TF over GST control)	–	1.05 fold enrichment (6-mer frequency, TF over GST control)	–	–	–	1.08 fold enrichment (6-mer frequency, TF over GST control)
AATCGA	1 fold enrichment (6-mer frequency, TF over GST control)	1.06 fold enrichment (6-mer frequency, TF over GST control)	1.07 fold enrichment (6-mer frequency, TF over GST control)	1.02 fold enrichment (6-mer frequency, TF over GST control)	1.03 fold enrichment (6-mer frequency, TF over GST control)	–	1.07 fold enrichment (6-mer frequency, TF over GST control)	1.12 fold enrichment (6-mer frequency, TF over GST control)	–
CAATCA	1.11 fold enrichment (6-mer frequency, TF over GST control)	1.11 fold enrichment (6-mer frequency, TF over GST control)	1.24 fold enrichment (6-mer frequency, TF over GST control)	1.14 fold enrichment (6-mer frequency, TF over GST control)	1.19 fold enrichment (6-mer frequency, TF over GST control)	1.08 fold enrichment (6-mer frequency, TF over GST control)	1.1 fold enrichment (6-mer frequency, TF over GST control)	1.05 fold enrichment (6-mer frequency, TF over GST control)	–

From PMC7862700, “An all-to-all approach to the identification of sequence-specific readers for epigenetic DNA modifications on cytosine”
